ChEMBL document CHEMBL4513216, “Probing the Open Global Health Chemical Diversity Library for Multistage-Active Starting Points for Next-Generation Antimalarials” (ACS Infect Dis, 2020)
Among all 69,000 compounds or so, about 8,600 (12%) showed an effect of 50% or more. For the sample, strong results were picked, then their nearest neighbours and some compounds at random.

The compounds below were run on Plasmodium berghei (assay: Screen against P. berghei liver stage (PbLuc), transformed with Luciferase, at 10uM). Conditions: tested at 10 uM.
Format: functional, HepG2

| Compound | INHIBITION [%] |
| --- | --- |
| CC(=O)N1CCCC2(CN(Cc3ccncc3)CCO2)C1 (stereo not drawn) | -7.59 |
| O=C1NC2(CCN(c3ncccn3)CC2)CC1c1cccnc1 (stereo not drawn) | 17.1 |
| CCN1CCOC(CNCc2ccccc2OCc2cccnc2)C1 (stereo not drawn) | -46.55 |
| Cc1cnccc1CN1CC[C@@](C)(O)[C@H](Oc2ccccc2)C1 | 39.2 |
| Cc1nn(C)c2cn(CC(=O)N3CCc4ccccc4C3)nc12 | 8.49 |
| Cc1nc(C(C)C)sc1C(=O)NCCSc1ccccn1 | -71.3 |
| N#Cc1ccc2c(c1)CN(C(=O)C1CC=CC1)C2c1cnco1 (stereo not drawn) | 34.9 |
| COc1ccc(C[C@H]2CN(c3cc(OC)ncn3)CC[C@H]2OC)cc1 | 74.8 |
| C[C@@H]1CN(CC(C)(C)N2CCCCC2)C[C@@]1(O)C1CC1 | 31.7 |
| Cc1ccc(NC(=O)Nc2c(O)c3ccccc3oc2=O)cc1 | 41.6 |
| O=C(CN1CCCC1c1nc(-c2ccccc2)no1)N1CCOCC1 (stereo not drawn) | -21.8 |
| Cc1c(Cl)cccc1NC(=O)N1CCN(Cc2ccccn2)CC1 | 64.3 |
| CSCC(C)(O)CNC(=O)c1ccc(Br)cc1F (stereo not drawn) | -59.2 |
| Cn1cc(C(=O)N2CCCC(c3cc(O)n(C)n3)C2)cn1 (stereo not drawn) | 19.6 |
| COC(=O)[C@H](CCSC)NC(=O)Cc1c(C)nn(-c2ccccc2)c1C | 5.58 |
| CCCN1CCCN(C(=O)c2ccc(Oc3cccnc3)cc2)CC1 | 61 |
| Cn1ccc(C(=O)N2CCN(c3nccs3)CC2)cc1=O | 28.8 |
| CCC(CNC(=O)c1ccccc1OC)N1CCc2ccccc2C1 (stereo not drawn) | 63.3 |
| c1cnn(CC2CCCCN2Cc2noc(C3CC3)n2)c1 (stereo not drawn) | -42.65 |
| CC1COCCN1C(=O)COc1cccc(Oc2ccccn2)c1 (stereo not drawn) | -20.6 |
| Cc1ncc(S(C)(=O)=O)c(N(C)CCCc2cnn(C)c2)n1 | 29.1 |
| O=C1CC2(CCCCN2C(=O)Cc2ccccc2)CN1c1cccnc1 (stereo not drawn) | 70.1 |
| CN(C)C(=O)C1CN(Cc2ccccn2)CCN(S(C)(=O)=O)C1 (stereo not drawn) | 89.3 |

| Compound | INHIBITION [%] |
| --- | --- |
| Cc1cccc(CN2CCOC3(COCCN(CCN(C)C)C3)C2)n1 (stereo not drawn) | 48.4 |
| Cn1cccc1CN1CCC2(CC1)CC(Oc1cccnc1)C2 | 24.6 |
| O=C1CCCCN1CCC(=O)N1CCCCC1c1ccc(F)cc1 (stereo not drawn) | 53.6 |
| COCCNC(=O)N1CCN(C(=O)c2nsc3ccc(C)cc23)CC1 | -32.1 |
| Cc1nnsc1CN1CC[C@@](O)(C2CCC2)[C@H](C)C1 | 66.7 |
| c1ccc(O[C@@H]2CN(Cc3nccs3)[C@@H]3CCCO[C@@H]32)nc1 | 27.6 |
| CC(=O)N1CCC2(CC1)CNc1ccc(F)cc12 | 36.2 |
| CNC(=O)NC(=O)CCN1CCOC(c2ccc(Br)cc2)C1 (stereo not drawn) | -65.1 |
| O=C(c1cc(C2CC2)[nH]n1)N1CCN(Cc2ccncc2)CC1 | -0.113 |
| CCN(CC)Cc1nnc2sc(C(C)Oc3ccccc3)nn12 (stereo not drawn) | -2.93 |
| CNC(=O)CCc1cc(C2CCCCN2C)nc(C)n1 (stereo not drawn) | -11.3 |
| Cc1cc2nc(SCC(=O)N3CCCC3)n(C)c(=O)c2[nH]1 | 19.3 |
| c1ccc(CN2CCCC3(CCN(Cc4cccs4)C3)C2)nc1 (stereo not drawn) | 21.1 |
| CN1CCC(NC(=O)C2CN(c3cncnc3)CCO2)CC1 (stereo not drawn) | 14.7 |
| Cc1nc(-c2ccccc2)n(CC(=O)NC(C)(C)C)n1 | 16.8 |
| CCC(CNC(=O)CNC(C)=O)Oc1cccc(F)c1 (stereo not drawn) | 51.7 |
| Cc1nc(C)n(C2CCCN(C(=O)CCc3cn(C)nc3C)C2)n1 (stereo not drawn) | 21.5 |
| CCOc1ccccc1CC(=O)N1CCCC(c2ncc[nH]2)C1 (stereo not drawn) | 19.7 |
| CC(=O)N1[C@H](CN(C)C)C[C@@H]2CN(c3ncc(F)cn3)CC[C@@H]21 | -0.804 |
| Cc1n[nH]c2nc(-c3ccccc3O)cc(C(=O)O)c12 | 7.09 |
| CC(O)(CNc1ccc(Cl)c(C#N)n1)c1ccccc1 (stereo not drawn) | -25 |
| O=C(N[C@@H]1CN(Cc2c[nH]nc2-c2ccccc2)C[C@H]1O)c1cc[nH]n1 | -3.182 |
| CC(C)n1nccc1NC(=O)NCCc1nc2ccc(F)cc2n1C | 73.6 |

| Compound | INHIBITION [%] |
| --- | --- |
| CCc1nc(C2CCCN(C(=O)c3ccccc3F)C2)no1 (stereo not drawn) | 60.5 |
| CC(C)Nc1nc(N2CCCC2)nc2c1CN(C)CC2 | 22.4 |
| CN(C)CCN1CCO[C@H]2CCN(C(=O)c3cccs3)CC[C@@H]21 | 54.1 |
| Cc1cc(CN(C)C(=O)NCc2ccccn2)no1 | -22.8 |
| Cc1ccc(CC(=O)N2CCC(Nc3ccc(C)nn3)CC2)cn1 | 1.78 |
| CCn1ccnc1CN1CCCN(C(=O)c2cnc(C)cn2)CC1 | -4.16 |
| O[C@@H]1CN(Cc2cc(Cl)cc3cccnc23)C[C@@H]1O | 51.3 |
| CC(=O)N1CCN(CCNS(=O)(=O)c2ccc(F)c(F)c2)CC1 | -35.1 |
| CC(C)(C)C(=O)N1CCN(CCOc2cccc(C#N)c2)CC1 | -18 |
| COCCN1CCC(CN(Cc2ccncc2)C2CCCCC2)CC1 | -32.1 |
| COc1cc(Cl)ccc1C(=O)NCc1nncn1C | 52.3 |
| O=c1c(NCCNCCO)c(N2CCN(c3ccccc3)CC2)c1=O | 55.5 |
| CN1CC[C@]2(CN(Cc3nccs3)C[C@H]2c2ccccc2)C1=O | -2.41 |
| COCCN1CCCN(C(=O)c2oc(C)nc2C)CC1 | 33.4 |
| Cn1cc(CN2C[C@@H]3CN(Cc4ccoc4)CCO[C@@H]3C2)cn1 | 7.11 |
| CC(=O)NCCNC(=O)CN1CCOC(Cn2cccn2)C1 (stereo not drawn) | 9.29 |
| CC(C)(C)NC(=O)COc1ccc(CNCc2ccccn2)cc1 | -6.39 |
| CCn1cc(CN2CCN(C(=O)N3CCOCC3)CC2)cn1 | 43.4 |
| CN1CC2(CCN(C(=O)c3ccc4nonc4c3)CC2)CC1=O | -6.01 |
| COCC(NC(=O)c1cccnc1)c1cccc(C(F)(F)F)c1 (stereo not drawn) | 7.44 |
| Cc1cc(C2CCCN2Cc2ccc(S(=O)(=O)N(C)C)o2)on1 (stereo not drawn) | 5.9 |
| O=C(O)C1(Cc2cccc(Cl)c2)CCCN(c2ncnc3[nH]ccc23)C1 (stereo not drawn) | -37.9 |
